Rows were chosen to be rich in hits. Some 27% of all compounds tested hit in one or more screens of this group.
CYP2C19 act – cytochrome P450 2C19 (human) activation; P33261; recombinant CYP2C19, luciferin-H EGE luminescence; active compounds read high; 0 = fully inhibited enzyme, 1 = untreated enzyme; activation factor at 5 µM; 96,000 tested, under 10 active;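 active = activation factor of at least 2 at 5 µM in the primary screen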;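 also: 0 = wells with 2.5 mM tranylcypromine and 1 = vehicle-only wells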
Target sequence (P33261 whole entry, looked up): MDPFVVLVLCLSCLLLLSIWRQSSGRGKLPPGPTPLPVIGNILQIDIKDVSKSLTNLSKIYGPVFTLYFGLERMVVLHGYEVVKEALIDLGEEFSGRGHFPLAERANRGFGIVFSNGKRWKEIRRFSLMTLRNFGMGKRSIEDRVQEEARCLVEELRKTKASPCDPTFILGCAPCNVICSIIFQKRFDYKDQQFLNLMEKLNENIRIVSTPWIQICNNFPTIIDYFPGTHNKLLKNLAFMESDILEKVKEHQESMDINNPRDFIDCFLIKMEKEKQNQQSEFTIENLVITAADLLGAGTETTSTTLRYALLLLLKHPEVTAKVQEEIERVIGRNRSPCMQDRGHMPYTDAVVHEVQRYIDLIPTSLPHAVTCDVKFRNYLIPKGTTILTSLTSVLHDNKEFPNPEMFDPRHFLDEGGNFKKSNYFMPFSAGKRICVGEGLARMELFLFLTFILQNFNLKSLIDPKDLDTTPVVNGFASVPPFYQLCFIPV
CYP2C19 inh – blocks human cytochrome P450 2C19; 96,000 compounds, 21% hits; inhibition, % at 5 µM; P33261; CYP2C19 Supersomes, luciferin-H EGE luminescence, 30 min;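 active = CYP2C19 inhibition above a set limit at 5 µM in the primary screen, cut at about 50% in these data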;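 also: plate controls were negative control wells for no effect and 2.5 mM tranylcypromine positive control for full effect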
EphB4 ephrin blk – blocks human EphB4 binding to ephrin-B2. P54760. EphB4 LBD / TNYL-RAW-Alexa532 peptide, fluorescence polarization. inhibition, % at 7 µM. 97,000 compounds, 0.15% hits;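 active = inhibition above the screen-wide mean inhibition plus 3 SD, cut at about 15% in these data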;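 also: 0% = DMSO wells and 100% = excess unlabeled TNYL-RAW peptide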
CYP2C9 inh – blocks human cytochrome P450 2C9; 96,000 compounds, 20% hits; AID 777; CYP2C9 Supersomes, luciferin-H conversion, luminescence; P11712; inhibition, % at 5 µM;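 active = blocking of liver enzyme CYP2C9 beyond about 50% at 5 µM, limit read from the data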
CYP2C9 act – increases human cytochrome P450 2C9 activity | 96,000 compounds, 1.4% hits | recombinant CYP2C9, luciferin-H conversion, luminescence; active compounds read high; factor 1 = untreated enzyme, 0 = blocked | activation factor at 5 µM | P11712;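 active = activation factor of 2 or more for CYP2C9 at a 5 µM dose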;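 also: 0 = sulfaphenazole-blocked wells and 1 = vehicle-only wells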
Starred values were filed as active, the others as inactive; nt = not tested or not shown.

SMILES | CYP2C19 act | CYP2C19 inh | EphB4 ephrin blk | CYP2C9 inh | CYP2C9 act
CC(C)OCCCNC(=O)CN1C(=O)CC(C)(C)S(=O)(=O)c2ccccc21 | 0.8 | 23 | -7 | 23 | 0.8
NS(=O)(=O)c1cccnc1Nc1cccc(C(F)(F)F)c1 | 0.7 | 34 | 8 | 78* | 0.2
Nn1c(-c2cccs2)nc2sc3c(c2c1=O)CCCC3 | 0.2 | 81* | -11 | 100* | 0
Cc1ccc(N=Cc2sc(O)c3ccccc23)c(C)c1 | 0.6 | 41 | -4 | 63* | 0.4
Cc1ccc(C2CC(c3ccc(F)cc3)Nc3nc(N)nn32)cc1 (stereo not drawn) | 0.7 | 28 | nt | -16 | 1.2
CCN1CCCC1CNC1=NCCCCC1 (stereo not drawn) | 1.2 | -15 | 8 | -4 | 1
CCOc1ccccc1C(=O)NC(C(=O)Nc1ccccc1N1CCOCC1)C(C)C (stereo not drawn) | 0.6 | 38 | 3 | 73* | 0.3
Cc1csc(SCC(=O)NC23CC4CC(CC(C4)C2)C3)n1 | 0.7 | 33 | -3 | 6 | 0.9
c1ccc(Cn2nnc3c(NCC4CCCO4)ncnc32)cc1 (stereo not drawn) | 0.7 | 33 | -3 | -138 | 2.4*
Cc1ccccc1NC(=O)N(CCc1nc2ccccc2[nH]1)Cc1ccccc1 | nt | nt | 2 | nt | nt
CN(C)CCOC(=O)Cc1ccc(Cl)cc1 | 0.8 | 19 | 3 | 2 | 1
CC(C)OP(=O)(c1ccc(N(C)C)cc1)C(O)c1ccncc1 (stereo not drawn) | 0.9 | 9 | 3 | 27 | 0.7
Cc1ccc(C(=O)NCCn2cc(SCC(=O)N3CCOCC3)c3ccccc32)cc1 | 0.7 | 28 | 0 | 22 | 0.8
CCOC(=O)C1CN(S(=O)(=O)c2ccc(C)cc2)CCN1S(=O)(=O)c1ccc(C)cc1 (stereo not drawn) | 0 | 96* | -9 | 78* | 0.2
O=C(Nc1nccs1)c1cn(-c2ccccc2)nc1-c1ccccc1 | 0.8 | 21 | 1 | 62* | 0.4
Cc1ccc(CNC(=O)CSc2nc3ccccc3c(=O)n2CCCO)cc1 | 0.4 | 62* | -4 | 87* | 0.1
CCn1c(SCC(=O)Nc2cc(C)ccc2C)nc2c(c1=O)SC(C)C2 (stereo not drawn) | 0.8 | 20 | nt | 76* | 0.2
O=C(CSc1nnc(-c2ccco2)n1Cc1ccccc1)c1ccccc1 | 0.1 | 93* | 1 | 87* | 0.1
COc1cccc(Cn2nnc(C(=O)NCc3ccccc3Cl)c2N)c1 | 0.8 | 23 | 0 | -190 | 2.9*
C=CCOc1cccc(C2/C(=C(/O)c3ccc(F)cc3)C(=O)C(=O)N2CCN2CCOCC2)c1 (stereo not drawn) | 0.9 | 9 | -6 | 2 | 1
Cc1ccc(N2CCN(C(=O)N3CCCC3)CC2)cc1C | 0.2 | 81* | -1 | 53* | 0.5
OCCNc1nc(-c2cccnc2)nc2ccccc12 | 0.9 | 15 | 5 | 8 | 0.9
CCCCN1CNC(=S)N(c2cc(C)ccc2C)C1 | 0.3 | 72* | -5 | 9 | 0.9
O=C(c1cccs1)N1CCC(c2nc(-c3ccc(S(=O)(=O)N4CCOCC4)cc3)no2)CC1 | 0.8 | 18 | -3 | 62* | 0.4
CC(C)C(c1nnnn1Cc1ccco1)N1CCC(C(N)=O)CC1 (stereo not drawn) | nt | nt | 10 | nt | nt
SMILES | CYP2C19 act | CYP2C19 inh | EphB4 ephrin blk | CYP2C9 inh | CYP2C9 act
Cc1ccccc1NC(=S)C1=C(O)c2sccc2N(C)S1(=O)=O | 1 | 2 | -1 | 72* | 0.3
CN(C)c1nc(Cl)cc(N2CCOCC2)n1 | 1 | 3 | -5 | -71 | 1.7
O=c1c2cn[nH]c2[nH]c(=S)n1-c1ccccc1 | nt | nt | 1 | nt | nt
CCN(CC)C(=O)Cn1ncc2c1-c1ccccc1OC2 | 0.9 | 5 | 1 | 10 | 0.9
Cc1ccc(NC(=S)C2=C(O)c3ccccc3N(C)S2(=O)=O)cc1 | 1.1 | -10 | 5 | 100* | 0
COc1ccc(C(=S)N2CCNCC2)cc1 | 0.9 | 5 | 5 | 8 | 0.9
N#Cc1nc(COc2cccc(Cl)c2)oc1N1CCCC1 | 0 | 98* | 3 | 18 | 0.8
C=CCOc1c(CNn2nnnc2N)cccc1OC | nt | nt | -8 | nt | nt
O/N=C/c1cc(Cl)ccc1OCc1ccccc1Cl | 0.8 | 21 | -7 | 61* | 0.4
O=C(O)c1cc(C(=O)O)c(-c2ccccc2)c(C(=O)O)c1 | 1.2 | -19 | 1 | -11 | 1.1
CCCOc1ccc(C(=O)N2CCN(c3ccc(N)cc3Cl)CC2)cc1 | 0.2 | 84* | 2 | 80* | 0.2
O=C(CS(=O)(=O)Cc1ccccc1)N1CCN(c2cccc(C(F)(F)F)c2)CC1 | 0.4 | 57* | 2 | 12 | 0.9
Cc1cc(Br)cn2ccnc12 | 1.1 | -14 | -4 | -18 | 1.2
Nc1cc2c(cc1C(=O)c1ccc(Cl)cc1)OCCO2 | 0.4 | 61* | -2 | 70* | 0.3
CCc1nnc(NC(=O)CSc2nnc(-c3cccnc3)n2CC)s1 | 1 | -2 | 8 | 19 | 0.8
Cc1csc(NC(=O)CSc2nnc(-c3ccoc3C)n2CCc2ccccc2)n1 | 0.5 | 47 | -6 | 57* | 0.4
CCCCN(CCCC)S(=O)(=O)c1ccc(NS(=O)(=O)c2ccc(NC(C)=O)cc2)cc1 | 0.8 | 25 | -5 | 84* | 0.2
O=C(NCCc1c[nH]c2ccccc12)c1cc2sccc2n1Cc1ccccc1 | 0.4 | 65* | 4 | 82* | 0.2
COc1ccc(N2C3=[N+](CC2(C)O)c2ccccc2CC3)cc1 (stereo not drawn) | 0.8 | 21 | -2 | 15 | 0.9
O=c1c2ccccc2ncn1C1CCCCC1 | 1.1 | -8 | 7 | -14 | 1.1
N#CCCN/N=C(/Cc1nc2ccccc2[nH]1)c1ccc(Cl)cc1 | 0 | 98* | 1 | 75* | 0.2
CCc1nnc(NS(=O)(=O)c2ccc(N3C(=O)C4CC=C(Cl)CC4C3=O)cc2)s1 (stereo not drawn) | 0.9 | 13 | 1 | 50* | 0.5
N/C(Cc1cccs1)=N\OC(=O)COc1ccccc1Cl | 0.8 | 24 | -8 | 16 | 0.8
O=C(CN(c1ccc(Cl)cc1)S(=O)(=O)c1ccccc1)N1CCN(c2ccccc2)CC1 | 0 | 97* | -7 | 92* | 0.1
CCOC(=O)c1c(C)n(C)c2ccc(OC(C)=O)cc12 | nt | nt | 4 | nt | nt
CC(=O)Nc1nonc1-c1nc2ccccc2n1Cc1ccccc1 | 1.1 | -13 | -8 | 3 | 1

Assay outcomes from PubChem.
